Compounds with a hit are over-represented: about 1.4% of the library has one in this group of screens.
SARS 3CLpro inh-1: SARS-CoV 3CLpro protease inhibition | P0C6X7 | recombinant SARS-CoV 3CLpro, quenched FRET peptide cleavage | inhibition, % at 6 µM | actives 0.14% (n = 290,000) | AID 1706; in the data active means inhibition above about 12%
DUSP3 inh: inhibitors of human VHR1 phosphatase (DUSP3). P51452. recombinant VHR phosphatase, pNPP absorbance. inhibition, % at 13.3 µM. actives 0.52% (n = 290,000). AID 1654; in the data active means inhibition above about 50%
Target sequence (P51452 whole entry, looked up): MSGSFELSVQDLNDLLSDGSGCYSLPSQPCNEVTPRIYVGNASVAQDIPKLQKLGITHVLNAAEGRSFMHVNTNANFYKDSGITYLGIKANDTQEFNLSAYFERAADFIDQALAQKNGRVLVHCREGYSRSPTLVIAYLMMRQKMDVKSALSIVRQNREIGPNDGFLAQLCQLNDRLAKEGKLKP
CCHFV vOTU inh: CCHFV vOTU protease inhibition | AID 651958 | Pep-AMC fluorescence | inhibition, % at 11.5 µM | actives 0.55% (n = 370,000); in the data active means inhibition above about 30%
MazF activator: MazEF (E. coli) toxin RNase activation. FAM/BHQ RNA-DNA oligo cleavage fluorescence, 5 h. activation, % at 20 µM. actives 0.32% (n = 350,000); in the data active means activation above about 50%
Target sequence (P0AE70 whole entry, looked up): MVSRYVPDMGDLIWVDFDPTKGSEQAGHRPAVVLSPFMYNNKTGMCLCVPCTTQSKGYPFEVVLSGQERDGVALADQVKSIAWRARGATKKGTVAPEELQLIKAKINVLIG
BJeLR viability: kills HRASV12-expressing BJeLR cells; actives 0.17% (n = 300,000); AID 1554; BJeLR (HRASV12) viability, CellTiter-Glo ATP luminescence, 48 h; inhibition, % (concentration not given with the values); in the data active means inhibition above about 50%
SARS 3CLpro inh-2: SARS 3CLpro inhibition, confirmation assay. shares compounds with SARS 3CLpro inh-1. QFRET protease activity assay. inhibition, % at 6 µM. actives 36% (n = 380); in the data active means inhibition above about 13%
A number is an active result; n = inactive; x = no result shown.

SMILES	SARS 3CLpro inh-1	DUSP3 inh	CCHFV vOTU inh	MazF activator	BJeLR viability	SARS 3CLpro inh-2
O=C(Nc1ccccc1N1CCN(C(=O)c2ccc(Cl)cc2)CC1)c1cccc([N+](=O)[O-])c1	14	n	n	n	n	n
O=C(N/N=C/c1cccc(OC(=O)c2ccc3c(c2)OCO3)c1)c1cncc(Br)c1	n	n	n	n	n	x
O=C(O)c1cccc(NS(=O)(=O)c2ccc(C3CCCCC3)cc2)c1	12	n	x	n	n	n
O=S(=O)(Nc1cc(F)ccc1F)c1cccc2nonc12	13	n	n	n	n	n
O=S(=O)(CC1NCCc2ccccc21)NCc1ccc(F)cc1 (stereo not drawn)	x	x	n	x	x	x
COC(=O)[C@]12C[C@H](CC(=O)NCc3ccc(OC)c(OC)c3)C(=O)N(CCc3ccc(OC)c(OC)c3)C1=C[C@H](COCc1ccccc1)O[C@@H]2C	x	x	n	x	x	x
O=C(NCCc1ccccc1F)c1ccc2c(c1)ncn2C1CCCCC1	x	x	n	x	x	x
COC(=O)[C@]12C[C@H](CC(=O)N3CCN(C(=O)C4CC4)CC3)C(=O)N(CCc3ccc(OC)c(OC)c3)C1=C[C@H](C(C)C)O[C@@H]2C1CC1	x	x	n	x	x	x
COc1cccc2c1nc(C)c1cc(C)oc12	n	n	n	n	n	x
CCN(CC)CCN(Cc1cc2cc3c(cc2[nH]c1=O)OCCO3)C(=S)NCCCN(C)C	n	n	n	n	n	x
COc1ccc(C2C(O)C(c3c[nH]c4ccccc34)=NN2C(=O)CCl)cc1 (stereo not drawn)	61	n	n	n	100	78
O=C(NCCc1c[nH]c2ccccc12)OCc1cn(-c2cccc(Cl)c2)nn1	x	x	n	x	x	x
CCCc1c(-c2cccc(F)c2)ncn1CCc1ccccc1OC	x	x	n	x	x	x
COc1ccc(COc2ccc(C3C(S(=O)(=O)c4ccccc4)CON3C)cc2OC)cc1 (stereo not drawn)	14	n	n	n	n	n
CCn1nc(NS(=O)(=O)c2ccc([N+](=O)[O-])cc2)c2cc3cccc(C)c3nc21	12	n	n	n	n	n
O=C(O)COc1ccc(Br)cc1C(c1c(C(=O)O)[nH]c2ccccc12)c1c(C(=O)O)[nH]c2ccccc12	13	n	x	n	n	16
NC(=NCc1ccccc1)NC(=O)OCc1ccccc1	x	x	n	x	x	x
COc1cccc(N(C)C(=O)[C@@H](C2CC2)[C@@H](O)c2ccc3ccccc3c2)c1	x	x	n	x	x	x
O=C(COc1ccc(S(=O)(=O)N2CCCCC2)cc1)Nc1ccccc1F	12	n	n	n	n	n
CCc1c(C)sc(NC(=O)Cc2ccccc2OC)c1C(=O)N1CCOCC1	13	n	n	n	n	n
Cc1[nH]c(C)c(S(=O)(=O)N2CCCCC2)c1C(=O)N1CCCCC1	n	n	n	n	n	x
O=C(O)c1ccc(S(=O)(=O)N(Cc2ccccc2)Cc2ccccc2)cc1	n	n	n	n	n	x
CC(C)(C)OC(=O)CNC(=O)c1[nH]cnc1C(=O)NC(c1ccccc1)c1ccccc1	13	n	n	n	n	n
O=C(CCl)N(CCc1ccccc1)CCc1ccccc1	16	n	n	n	n	24
Cc1noc(NS(=O)(=O)c2ccc(NC(=O)Nc3ccc(Cl)c(Cl)c3)cc2)c1C	16	n	n	n	n	n
SMILES	SARS 3CLpro inh-1	DUSP3 inh	CCHFV vOTU inh	MazF activator	BJeLR viability	SARS 3CLpro inh-2
Cc1ccc2c(c1)CC1(CN2C)C(=O)NC(=O)N(c2ccccc2C)C1=O (stereo not drawn)	n	n	n	n	n	x
Nn1c(SCC(=O)Nc2ccc(S(=O)(=O)Nc3nccs3)cc2)nnc1-c1ccco1	x	x	n	x	x	x
COc1ccccc1C(=O)Nc1ccnn1C1CCN(Cc2csc(C(C)=O)c2)CC1	n	n	n	n	n	x
Cc1ccc(O)c(Nc2ncnc3ccccc23)c1	13	n	n	n	n	n
CC(=O)N1CCN(c2cc(C)nc3nc(C)nn23)CC1	x	x	n	x	x	x
CCOC(=O)c1ccc(NC(=O)CN2C(=O)C(CC)SC(CC)C2=O)cc1 (stereo not drawn)	13	n	n	n	n	n
O=C1C(=O)N(C/C=C/c2ccccc2)c2ccccc21	34	n	n	n	n	36
COc1cc(/C=N/NC(=O)c2cccnc2)ccc1OC(=O)c1cc(OC)c(OC)c(OC)c1	n	n	n	n	n	x
Cc1cccc(N2C(N)=C(C#N)C(C#N)(C#N)C2c2ccccc2)c1 (stereo not drawn)	14	n	n	n	n	n
O=C(O)c1ccc(-n2nnc3ccccc32)c([N+](=O)[O-])c1	n	n	n	n	n	x
O=C(O)c1ccccc1Nc1cc(Cl)c2nonc2c1[N+](=O)[O-]	n	n	n	n	n	x
c1ccc(Cn2ccc3ccc(-c4ccc5ccn(Cc6ccc7ccccc7c6)c5c4)cc32)cc1	x	x	n	x	x	x
CC(=O)Nc1ccccc1-c1ccc(C)o1	n	n	n	n	n	x
N#Cc1ccc(CSc2nnc(NC(=O)c3ccc4ncsc4c3)s2)cc1	13	n	n	n	n	43
Cc1cccc(NS(=O)(=O)c2nnc(NC(=O)c3ccc(Cl)cc3)s2)c1	13	n	n	n	n	n
O=C(CSc1nnc(-c2cccnc2)n1-c1ccc(Cl)cc1)Nc1cccc2ccccc12	x	x	n	x	x	x
C=CCc1c(C)nc2c(C)cccc2c1SC(=N)N	16	n	n	n	n	n
O=S1(=O)c2ccccc2-c2c(nnn2Cc2ccccc2)CN1C1CC1	x	x	n	x	x	x
CCn1nc(NS(=O)(=O)c2ccccc2)c2cc3cc(C)ccc3nc21	12	n	n	n	n	n
CC(C)CC(=O)/C=C/n1c(=S)oc2ccccc21	n	n	n	n	n	x
Cc1cc(NS(=O)(=O)c2ccc(NC(=O)Cc3ccc(Cl)c(Cl)c3)cc2)on1	x	x	n	x	x	x
O=c1[nH]c(C2CCN(S(=O)(=O)c3ccccc3F)CC2)nc2c1nnn2Cc1ccc(OC(F)(F)F)cc1	13	n	n	n	n	n
C/C(=N\NC(=O)c1ccc(Cl)c(Cl)c1)c1cccc(NC(=O)C(C)C)c1	23	n	n	n	n	n
O=C(NCc1ccco1)C(c1ccco1)N(C(=O)Cn1nnc2ccccc21)c1ccc2c(c1)CCC2 (stereo not drawn)	15	x	n	n	n	26
CCCCCCn1c(=O)n2n(c1=O)[C@@H]1CN(S(=O)(=O)c3ccc(C)cc3)C[C@]1(O)[C@@H](OC(=O)NCc1ccccc1F)C2	x	x	n	n	x	x
O=S(=O)(Nc1ccc(S(=O)(=O)Nc2nccs2)cc1)c1ccc(Br)cc1	47	n	n	n	n	n
CCCCCCCCN1C(=O)[C@@H](CC(=O)NCCc2ccccc2OC)C[C@@]2(C(=O)OC)C1=C[C@H](COCc1ccccc1)O[C@@H]2C	x	x	n	x	x	x
O=C(CCNC(=O)Cn1cnc2ccccc2c1=O)NCC1CCCO1 (stereo not drawn)	17	n	n	n	n	n
COc1cc(CC2C(=O)N(C)C(=O)N(C)C2=O)ccc1OCc1ccccc1	n	n	n	n	n	x
O=C(NC(NC(=S)Nc1cccc(Cl)c1)C(Cl)(Cl)Cl)OCc1ccccc1 (stereo not drawn)	13	n	n	84	n	n
